Laboratory results published in PubChem BioAssay (NCI).
Values joined by “and” are separate entries in the source; they are usually repeats but may differ in a detail not shown here. Equal values may be shown once. This is part of a sample that, as a whole, favours compounds with a hit. Of some 79,000 tested, about 15% had one in any assay. Some structures have more than one record in an assay (separate samples or runs), and their calls can disagree. Active and inactive are the calls of the source. No stated cut-off is given here; in the data, active means growth inhibition above about 70%; inactive means the rest. *1 amine or outer side, *2 acyl side, *3 side chain or, on linkers, in order; H or OH if unused. Where a SMILES comes first, the peptide text is derived from it. [ ]: non-standard residue; d: D form. X2 = CC[C@H](C)[C@H](OC(=O)[C@@H](C)[C@@H](CC)N[*:1])C(=O)[*:2]; X3 = C[C@H](N[*:1])C(=O)C(C)(C)C(=O)[*:2]; NMeY = CN[C@@H](Cc1ccc(O)cc1)C(=O)O; NMeL = CN[C@@H](CC(C)C)C(=O)O; NMeV = CN[C@H](C(=O)O)C(C)C

Columns and labels:
[1] = NCI Yeast Anticancer Drug Screen. Data for the rad50 strain (AID 155);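 further: 0% = growth of vehicle-only cultures of the same strain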; conditions: S. cerevisiae rad50 strain growth inhibition, stronger effect = higher value
Method in brief: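 Yeast carrying a defined DNA repair defect were exposed to test compounds, and growth was compared with vehicle-treated controls to give percent inhibition.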

[2] = NCI Yeast Anticancer Drug Screen. Data for the mec2-1 strain (AID 157); conditions: S. cerevisiae mec2-1 strain, stronger effect = higher value
Method in brief: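 Mutant yeast (mec2-1) grown with compound; growth inhibition relative to vehicle control reported.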

[3] = NCI Yeast Anticancer Drug Screen. Data for the sgs1 mgt1 strain (AID 161);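 further: 0% = growth of cultures given vehicle only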; conditions: S. cerevisiae sgs1 mgt1 strain, stronger effect = higher value
Method in brief: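 Percent growth inhibition was derived by comparing compound-exposed mutant yeast with vehicle-exposed cultures. The strain carries alterations in DNA damage repair.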

[4] = NCI Yeast Anticancer Drug Screen. Data for the cln2 rad14 strain (AID 165);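 further: 0% = growth equal to vehicle treated cultures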; conditions: S. cerevisiae cln2 rad14 strain, stronger effect = higher value
Method in brief: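 Readout is yeast growth inhibition versus vehicle-treated controls, using a strain with cln2 and rad14 alterations exposed to compound.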

[5] = NCI Yeast Anticancer Drug Screen. Data for the bub3 strain (AID 167); conditions: S. cerevisiae bub3 mutant strain, stronger effect = higher value
Method in brief: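 Compounds were applied to a genetically altered yeast strain carrying a cell-cycle control defect. Growth inhibition was scored against vehicle-treated controls.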

[6] = NCI Yeast Anticancer Drug Screen. Data for the mlh1 rad18 strain (AID 175); conditions: S. cerevisiae mlh1 rad18 strain growth inhibition, stronger effect = higher value
Method in brief: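 Genetically defined yeast (DNA repair-deficient) exposed to compounds; growth inhibition determined relative to vehicle.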

[7] = at 5.0 µM (retest, dose inferred, filed as 0.5)
[8] = at 50.0 µM (retest, dose inferred, filed as 5.0)

SMILES | growth inhibition [1, 7] | growth inhibition [1, 8] | growth inhibition ([1]; at 50.0 µM) | growth inhibition [2, 7] | growth inhibition [2, 8] | growth inhibition ([2]; at 50.0 µM) | growth inhibition [3, 7] | growth inhibition [3, 8] | growth inhibition ([3]; at 50.0 µM) | growth inhibition [4, 7] | growth inhibition [4, 8] | growth inhibition ([4]; at 50.0 µM) | growth inhibition [5, 7] | growth inhibition [5, 8] | growth inhibition ([5]; at 50.0 µM) | growth inhibition [6, 7] | growth inhibition [6, 8] | growth inhibition ([6]; at 50.0 µM)
O=[N+]([O-])c1cccc(N=Cc2ccc(N(CCCl)CCCl)cc2)c1 | 4% (inactive) | 53% (inactive) | 66% (inactive) | 2% (inactive) | 64% (inactive) | 21.9% (inactive) | 3% (inactive) | 63% (inactive) | 44.4% (inactive) | 2% (inactive) | 54% (inactive) | 26.1% (inactive) | 3% (inactive) | 74% (active) | 8% (inactive) | 7% (inactive) | 74% (active) | 60% (inactive)
c1ccc2c[n+](CCCCCCCCCC[n+]3ccc4ccccc4c3)ccc2c1 | 67% (inactive) | 95% (active) | 89.2% (active) | 70% (active) | 98% (active) | 91.2% (active) | 79% (active) | 98% (active) | 90.5% (active) | 68% (inactive) | 98% (active) | 83.7% (active) | 88% (active) | 99% (active) | 91.3% (active) | 72% (active) | 94% (active) | 88.1% (active)
CCCCCCCCCCCC1CCCC(C)N1 (configuration not stated) | 8% (inactive) and 28% (inactive) | 98% (active) and 92% (active) | 91.1% (active) and 91.6% (active) | 19% (inactive) and 26% (inactive) | 98% (active) and 88% (active) | 93.3% (active) | 17% (inactive) and 32% (inactive) | 98% (active) and 90% (active) | 93.3% (active) and 92.5% (active) | 10% (inactive) and 49% (inactive) | 94% (active) and 95% (active) | 90.5% (active) and 91% (active) | 24% (inactive) and 32% (inactive) | 97% (active) and 85% (active) | 91.8% (active) and 91.5% (active) | 13% (inactive) and 36% (inactive) | 98% (active) and 86% (active) | 92.1% (active) and 91.3% (active)
CCCCS.[Hg] | 99% (active) | 94% (active) | 98.9% (active) | 99% (active) | 96% (active) | 99% (active) | 99% (active) | 94% (active) | 99.1% (active) | 97% (active) | 93% (active) | 98.7% (active) | 99% (active) | 93% (active) | 98.8% (active) | 99% (active) | 94% (active) | 99.2% (active)
CS(=O)(=O)[O-].CS(=O)(=O)[O-].NC1CCCCC1N.[Pt+4] (configuration not stated) | 99% (active) | 99% (active) | 90.7% (active) | 100% (active) | 99% (active) | 91.2% (active) | 100% (active) | 99% (active) | 92% (active) | 100% (active) | 99% (active) | 90.9% (active) | 99% (active) | 99% (active) | 91.2% (active) | 99% (active) | 98% (active) | 88.3% (active)
CN1CC(C(=O)NC2(C)OC3(O)C4CCCN4C(=O)C(Cc4ccccc4)N3C2=O)C=C2c3cccc4[nH]cc(c34)CC21 (configuration not stated) | 26% (inactive) and -4% (inactive) | 35% (inactive) and 23% (inactive) | 8.55% (inactive) and 49.2% (inactive) | 6% (inactive) and -1% (inactive) | 14% (inactive) and 29% (inactive) | 6.75% (inactive) and 70.6% (active) | 4% (inactive) and -2% (inactive) | 12% (inactive) and 50% (inactive) | -9.3% (inactive) and 61.7% (inactive) | -15% (inactive) and 1% (inactive) | 22% (inactive) and 15% (inactive) | -11.6% (inactive) and 40.9% (inactive) | -24% (inactive) and 2% (inactive) | 4% (inactive) and 30% (inactive) | 8.25% (inactive) and 57% (inactive) | 2% (inactive) and -3% (inactive) | 33% (inactive) and 65% (inactive) | 51.1% (inactive) and 73% (active)
C=CO/C(C)=C(\[Se]c1ccccc1)C(C)=O | 4% (inactive) | 89% (active) | 93.4% (active) | 3% (inactive) | 91% (active) | 85.9% (active) | 7% (inactive) | 89% (active) | 91.8% (active) | -10% (inactive) | 38% (inactive) | 57% (inactive) | -8% (inactive) | 65% (inactive) | 75% (active) | 6% (inactive) | 91% (active) | 91% (active)
O=[N+]([O-])c1cc([N+](=O)[O-])c2cccnc2c1O | -4% (inactive) | 3% (inactive) | 98.6% (active) | -10% (inactive) | -10% (inactive) | 98.3% (active) | -3% (inactive) | 11% (inactive) | 97.5% (active) | 2% (inactive) | -2% (inactive) | 94.3% (active) | -7% (inactive) | -11% (inactive) | 98% (active) | -4% (inactive) | -7% (inactive) | 96.8% (active)
CC[C@H](C)[C@@H]1OC(=O)[C@@H](C)[C@@H](CC)NC(=O)[C@H](C)NC(=O)C(C)(C)C(=O)[C@H](C)NC(=O)[C@H](Cc2ccc(OC)cc2)N(C)C(=O)[C@H](C(C)C)N(C)C(=O)CNC(=O)[C@H](CC(C)C)N(C)C(=O)CNC1=O (cyclo(A[X2]G[NMeL]G[NMeV][NMeY](Me)[X3])) | 99% (active) | 99% (active) | 92% (active) | 99% (active) | 99% (active) | 94% (active) | 99% (active) | 99% (active) | 93% (active) | 98% (active) | 98% (active) | 91% (active) | 99% (active) | 98% (active) | 92.7% (active) | 96% (active) | 97% (active) | 90.2% (active)
O=[N+]([O-])c1cc(C(F)(F)F)cc2n[se]nc12 | 82% (active) | 98% (active) | 87.2% (active) | 81% (active) | 99% (active) | 93.3% (active) | 47% (inactive) | 100% (active) | 90.8% (active) | 49% (inactive) | 99% (active) | 90.8% (active) | 94% (active) | 97% (active) | 90.6% (active) | 75% (active) | 97% (active) | 90.5% (active)
Cc1ccc(C(=O)OC(C(=O)O)C(OC(=O)c2ccc(C)cc2)C(=O)O)cc1 (configuration not stated) (tested in a mixture with another compound) | 15% (inactive) | 79% (active) | 6.35% (inactive) and 92.2% (active) | -7% (inactive) | 61% (inactive) | 9% (inactive) and 93.7% (active) | 28% (inactive) | 70% (active) | 21.2% (inactive) and 93.8% (active) | 34% (inactive) | 77% (active) | -1.75% (inactive) and 91.3% (active) | -10% (inactive) | 88% (active) | 23.3% (inactive) and 93% (active) | 19% (inactive) | 86% (active) | 12.3% (inactive) and 92.5% (active)
O=C([O][Hg][CH2]C1CC(O)CC([CH2][Hg][O]C(=O)c2ccccc2)O1)c1ccccc1 (configuration not stated) | 98% (active) | 98% (active) | 99% (active) | 98% (active) | 99% (active) | 99.2% (active) | 99% (active) | 99% (active) | 99.3% (active) | 96% (active) | 97% (active) | 97.4% (active) | 97% (active) | 99% (active) | 98.5% (active) | 99% (active) | 99% (active) | 98.6% (active)
O=C1[O][Hg][c]2cccc3cccc1c23 | 99% (active) | 99% (active) | 98.3% (active) | 100% (active) | 99% (active) | 99% (active) | 99% (active) | 99% (active) | 98.9% (active) | 89% (active) | 99% (active) | 98.2% (active) | 100% (active) | 58% (inactive) | 98.2% (active) | 100% (active) | 99% (active) | 97.5% (active)
CSCCl | 3% (inactive) | 51% (inactive) | 88.2% (active) | 3% (inactive) | 73% (active) | 94.5% (active) | 4% (inactive) | 86% (active) | 90% (active) | 11% (inactive) | 97% (active) | 88.8% (active) | 0% (inactive) | 75% (active) | 97.6% (active) | -6% (inactive) | 95% (active) | 95% (active)
